We go through 39 sequences from the OligoGym collection.
Also: reference of the scale not given here.

For one experiment, the target named is C7orf11. The experiment is described as follows: pooled miR-30 sensor sort-seq; sequence = guide strand. Conditions: shRNA.
On to TTGAGTATTGCTGTATTGTTGG, for which the sensor-assay potency score (higher = more potent) was -0.097. Still for that read-out and setting: next, ATATCCACTACAGATACTGGTT: -0.708; TTATATCCACTACAGATACTGG: -1.05. Same read-out and setting: the result for TAATTATCCAATCAAAGTCATC reads -1.65; that for TTTTTCTCTAACACGCCCTGAT, 0.0567; that for TTGGCTTATATCCACTACAGAT, -1.16. On to TCCAACTCATTAGACATTCTTT, for which the sensor-assay potency score (higher = more potent) is -1.12. Same read-out and setting: the result for TCTAATATCAACAATACCTGAT reads 0.0324. On the same count and under the same terms, next, TTCTTTTTTCTCTAACACGCCC: -0.504; TTTTTTCTCTAACACGCCCTGA: -0.403; TAAATGTTGCAAGTTATCCTAC: 0.0898. Still for that read-out and setting: the result for TTTGAGTATTGCTGTATTGTTG reads -0.804.

Another experiment deals with C7orf47. The description is as above. The settings on record: shRNA.
Consider TTTCTGGGTCACACAAGATGGT, for which the sensor-assay potency score (higher = more potent) was -1.07. Same read-out and setting: next, TGGAGATTCATAAAATAGCGTT: -0.725; TCACACAAGATGGTCATGTCTG: -0.315; TTCTGGGTCACACAAGATGGTC: -1.8. For the sequence TAGCGTTTCTGGGTCACACAAG, the sensor-assay potency score (higher = more potent) was -0.834. The same measure, in the same setting: the result for AAGATGGTCATGTCTGGCCCAG reads -1.42; that for TAACACAAAAATACGAACTAGC, 0.2; that for TAAAATAGCGTTTCTGGGTCAC, 0.138. On the same count and under the same terms, next, TCATAAAATAGCGTTTCTGGGT: -0.72.

For the sequence TGGGTCACACAAGATGGTCATG, the sensor-assay potency score (higher = more potent) is -1.71. Consider TAGTTTAACACAAAAATACGAA, for which the sensor-assay potency score (higher = more potent) was -0.764.

ATTCATAAAATAGCGTTTCTGG: the sensor-assay potency score (higher = more potent) was -0.587.

The next experiment deals with C7orf69. The description is as above. Conditions: shRNA.
As for TAGTTTGACAAAACTTGTAGAG, the sensor-assay potency score (higher = more potent) was -0.507.

As to ATAGTTTGACAAAACTTGTAGA, the sensor-assay potency score (higher = more potent) is -0.39. Same read-out and setting: the result for TTTGATAGTTTGACAAAACTTG reads -0.171.

Regarding TTGCTCTGCATTTGATAGTTTG, the sensor-assay potency score (higher = more potent) is -1.46.

As for AAAACTTGTAGAGAAGTCCAGA, the sensor-assay potency score (higher = more potent) was -0.425.

TTCAGCTCTCCTATCCGTGCAA: the sensor-assay potency score (higher = more potent) was 0.252.

Turning to AAGTCCAGAGTTAAGAACCAGC, the sensor-assay potency score (higher = more potent) is -0.81. On the same count and under the same terms, the result for TTTCCATCCATGACCAACTTTT reads -0.995; that for TGATAGTTTGACAAAACTTGTA, -0.512; that for TTGATAGTTTGACAAAACTTGT, -1.4.

Take TTTGCTCTGCATTTGATAGTTT: the sensor-assay potency score (higher = more potent) was -0.51. Still for that read-out and setting: next, TTGTAGAGAAGTCCAGAGTTAA: -1.47.

In a further experiment the target is C8B. The experiment is described as above. The settings on record: shRNA.
Regarding TAACACAGTCTTCGACTTCCTT, the sensor-assay potency score (higher = more potent) was -0.392. The same measure, in the same setting: next, TAGCTTTCCACATTGTAGGGCT: 0.376; TTAACTTTGATGATGGCTGGGT: 0.335.
